Assay results: the supplement of paper PMC7801607

Tests used:
[1] = tested on: CHO; test: % viability of CHO cells (MTT); higher = less toxic; conditions: 48 h
Summary of the method: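 Percent viability of CHO cells, relative to untreated cells, was read colorimetrically by tetrazolium (MTT) assay. Cells were seeded at 10^6 cells/well and treated for 48 h with compound at 2 or 20 µM in fresh medium.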

[2] = tested on: HepG2-A16-CD81; test: % inhibition of HepG2 viability (CellTiter-Glo); higher = more toxic; conditions: 5 µM
[3] = tested on: Plasmodium falciparum NF54 stage IV/V gametocytes; test: % inhibition of gametocyte viability (PrestoBlue); higher = more inhibition; conditions: 48 h
Summary of the method: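 Stage IV/V NF54 gametocytes were exposed to compound at 1 or 5 µM for 48 h at 37 °C under stationary, hypoxic conditions, then read by PrestoBlue fluorescence at 612 nm. The percent inhibition of gametocyte viability was normalised to vehicle and kill controls from one run.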

[4] = tested on: Plasmodium falciparum NF54 asexual blood stage; test: % inhibition of asexual blood stage proliferation (pLDH); higher = more inhibition; conditions: 72 h
Summary of the method: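 Ring-stage cultures of Plasmodium falciparum NF54 at 1% haematocrit and 2% parasitaemia were treated with compound at 2 or 20 µM in 96-well plates and kept for 72 h at 37 °C under 4% CO2, 3% O2 and 93% N2. Parasite survival was measured by the parasite lactate dehydrogenase assay, read colorimetrically at 620 nm. Percent inhibition of asexual proliferation was calculated relative to control wells, and the screen was carried out on two separate occasions.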

[5] = tested on: Plasmodium falciparum NF54 stage IV/V gametocytes; test: % inhibition of gametocyte viability (ATP bioluminescence); higher = more inhibition; conditions: 24 h
Summary of the method: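 Stage IV/V NF54 gametocytes were enriched on density gradients and seeded at 30,000 per well in 96-well plates with compound at 1 or 5 µM. Plates were incubated for 24 h at 37 °C. ATP was measured with the Promega BacTiter Glo bioluminescence system. Percent inhibition of gametocyte viability was normalised to DMSO and kill controls from a single run.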

[6] = tested on: Plasmodium falciparum NF54 stage IV/V gametocytes; test: % inhibition of gametocyte viability (luciferase reporter); higher = more inhibition; conditions: 48 h
Summary of the method: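 Stage IV/V gametocytes of the NF54-Pfs16-GFP-Luc line (2% gametocytaemia, 2% haematocrit) were exposed to compound at 1 or 5 µM. Incubation was 48 h at 37 °C, stationary and hypoxic. Luminescence was read on 30 µL lysate plus 30 µL Promega luciferin substrate on a GloMax-Multi+ reader with 10 s integration. Percent inhibition was normalised to DMSO and kill controls from a single run.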

[7] = tested on: Plasmodium berghei ANKA liver stage in HepG2-A16-CD81; test: % inhibition of liver stage parasite viability (luciferase); higher = more inhibition; conditions: 5 µM; 48 h
Description: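 Single-concentration screen of the MMV Pandemic Response Box. P. falciparum NF54 asexual blood stages: pLDH assay, 72 h at 37 °C, 2 and 20 µM, n=2. Stage IV/V gametocytes (NF54): luciferase reporter (NF54-Pfs16-GFP-Luc, 48 h), ATP bioluminescence (24 h) and PrestoBlue (48 h) at 1 and 5 µM, n=1. P. berghei liver stage (luciferase in HepG2-A16-CD81, 48 h post infection) at 5 µM, n=4. All normalised to DMSO and kill controls as % inhibition.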
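Wherever % inhibition of HepG2 viability (CellTiter-Glo) is given: HepG2-A16-CD81 hepatoma cells plated as in the liver-stage assay but without sporozoites, with DMSO wells as negative and 25 µM puromycin as positive control.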

| SMILES | % viability of CHO cells ([1]; 2 µM) [%] | % viability of CHO cells ([1]; 20 µM) [%] | % inhibition of HepG2 viability [2] [%] | % inhibition of gametocyte viability ([3]; 1 µM) [%] | % inhibition of gametocyte viability ([3]; 5 µM) [%] | % inhibition of asexual blood stage proliferation ([4]; 2 µM) [%] | % inhibition of asexual blood stage proliferation ([4]; 20 µM) [%] | % inhibition of gametocyte viability ([5]; 1 µM) [%] | % inhibition of gametocyte viability ([5]; 5 µM) [%] | % inhibition of gametocyte viability ([6]; 1 µM) [%] | % inhibition of gametocyte viability ([6]; 5 µM) [%] | % inhibition of liver stage parasite viability [7] [%] |
| --- | --- | --- | --- | --- | --- | --- | --- | --- | --- | --- | --- | --- |
| NCc1ccc(S(N)(=O)=O)cc1 | 83.8 | 129 | 6.22 | 7.26 | 15.6 | 24 | 96.5 | < 0 | < 0 | < 0 | < 0 | 19.8 |
| C=CCc1cc(Cc2cnc(N)nc2N)cc(OC)c1O | 89.2 | 105 | 7.8 | 12.8 | 29.7 | 29.1 | 76.8 | < 0 | < 0 | < 0 | < 0 | 68.4 |
| CC(C)n1cnc2c(NCc3ccccc3)nc(NCc3ccccc3)nc21 | 104 | 58.3 | 7.56 | < 0 | < 0 | 45.5 | 60.5 | < 0 | < 0 | < 0 | < 0 | 17.1 |
| CC(C)(C)NC(=O)[C@@H]1CN(Cc2cnc3occc3c2)CCN1C[C@@H](O)C[C@@H](Cc1ccccc1)C(=O)N[C@H]1c2ccccc2C[C@H]1O | 99.9 | 78.9 | 4.33 | 30.9 | 51.4 | 55.2 | 55.9 | 1.91 | < 0 | 2.7 | 15.5 | 36 |
| CCc1nc2ccccn2c1C(=O)NCc1ccccc1 | 123 | 58.5 | 6.82 | < 0 | < 0 | 6.85 | 18.2 | < 0 | < 0 | < 0 | 8.65 | 25.4 |
| COC(=O)Nc1nc2cc(Sc3ccccc3)ccc2[nH]1 | 103 | 101 | 32.9 | < 0 | 11.8 | -7.16 | 5.37 | 3.38 | < 0 | < 0 | < 0 | -25.4 |
| COc1ccc(C(C)(C)C)cc1NC(=O)C(=O)c1ccc(OCCN2CCOCC2)c2ccccc12 | 97.6 | 130 | 1.14 | 12.9 | 26.4 | 29.2 | 23.5 | < 0 | < 0 | 6.49 | < 0 |  |
| CCOC(=O)/C=C/[C@H](C[C@@H]1CCNC1=O)NC(=O)[C@H](CC)n1cccc(NC(=O)c2cc(C)on2)c1=O | 89 | 79.7 | 0.129 | 12 | 12.7 | 43.3 | 49.5 | < 0 | < 0 | 6.73 | 10.7 |  |
| CC(C)C(=O)N[C@H]1[C@H]([C@H](O)[C@H](O)CO)OC(C(=O)O)=C[C@@H]1N=[N+]=[N-] | 91.9 | 113 | 5.84 | < 0 | 14.9 | 9.36 | 29.6 | 1.53 | < 0 | < 0 | < 0 | 10.3 |
| COc1cc(NCc2ccc3nc(N)nc(N)c3c2C)cc(OC)c1OC | 109 | 47.7 | 17.2 | < 0 | < 0 | 40.8 | 88.6 | < 0 | < 0 | < 0 | < 0 | 69.1 |
| Oc1ccc(NCc2ccccc2OCc2ccccc2)cc1 | 97.9 | 103 | -1.04 | < 0 | < 0 | 18.6 | 95 | < 0 | < 0 | < 0 | < 0 | 25.2 |
| CCc1nc(N)nc(N)c1C#CCc1ccccc1 | 105 | 92.5 | 5.43 | 1.8 | < 0 | 66 | 97.2 | < 0 | < 0 | 5.41 | < 0 | 76.9 |
| Nc1cc(-c2nc3ccccc3[nH]2)n[nH]c1=O | 70.3 | 49.8 | 2.54 | 28.3 | 78.8 | 31.5 | 79.1 | 5.5 | < 0 | 1.36 | < 0 | 24 |
